Source: PubChem BioAssay AID686921 (National Center for Advancing Translational Sciences (NCATS), 2013)
Values without a mark were called inactive. Calls of active or inactive are those of the source. Calls come from the whole dose curve; as a rule, active = well fitted curve in the direction sought with a large enough effect; inconclusive = small, poorly fitted or top-dose-only effect, or another doubt; inactive = no such curve, though single readings can be large or run the other way.

assay: qHTS screen for inhibitors of ELG1-dependent DNA repair in human embryonic kidney (HEK293T) cells expressing luciferase-tagged ELG1: 5FU Viability Assay for probe SAR; conditions: HEK293T ELG1-luc, CellTiter-Glo viability, 16 h; series mostly up to 46.1 µM; activity change, negative = inhibition: at the top concentration
Text: Cancer cells divide rapidly compared to normal cells in the body. During cell division, cancer cells need to duplicate their genome by DNA replication. The failure of genome duplication leads to cancer cells' death. Therefore, inhibitors of DNA replication could specifically kill cancer cells. Based on this concept, many chemotherapeutic agents were developed and have been used to treat cancer patients. However, there are a limited number of agents available in the clinical setting, and some of those that do exist have low efficacy and severe side effects. Therefore, if we can find the compounds that effectively block DNA replication either by directly damaging DNA or by inhibiting other cellular mechanisms, the options for cancer treatment will be broadened. With this in mind, we developed a quantitative high-throughput ELG1-luciferase reporter gene assay. Small molecules that specifically block ELG1 function in response to DNA damage can be identified by monitoring the suppression of luciferase activity. Since ELG1 defines a pathway for repairing DNA damage, agents blocking ELG1 function can be used to sensitize cancer cells to chemotherapeutic agents whose mechanism of action involves the induction of DNA damage. Cytotoxicity of the active compounds in the ELG1 qHTS assay (AID 493107) was assessed using the CellTiter-Glo Luminescent Cell Viability Assay kit (Promega, USA). CellTiter-Glo measures the intracellular ATP present in metabolically active cells using Ultra-Glo as the luciferase to detect ATP levels. In brief, the luciferase in the buffer catalyzes the oxidation of luciferin to oxyluciferin and light which is dependent on ATP. […] DMSO and wells with media alone were used as positive and negative controls, respectively. Inactivity to this assay is the desirable outcome. NIH Molecular Libraries Probe Production Network [MLPCN] NIH Chemical Genomics Center [NCGC] MLPCN Grant: R03 MH092164 Assay Provider: Kyungjae Myung, NHGRI, NIH
ELG1-luc HEK293T cells will be seeded in 1536-well plates at a density of 2,000 cells/well. Approximately 5 hours after plating, compounds will be added to the plate by pin tool transfer and 5-fluorouridine will be added by FRD dispenser (final concentration of 5-fluorouridine =10 µM). 16 hours following the addition of the compounds, cell viability will be measured using CellTiter Glo.

Compound | activity change, negative = inhibition | outcome
Fc1cc(Nc2nc(-c3ccncc3)nc3ccccc23)ccc1-c1cccnc1 | -10.6% | 
Fc1cc(Nc2nc(-c3ccncc3)nc3ccccc23)ccc1-c1ccncc1 | 37.6% | 
Cc1cc(-c2nc(Nc3ccc(F)c(F)c3)c3ccccc3n2)cc(C)n1 | 30.7% | 
Fc1cc(Nc2nc(-c3ccncc3)nc3ccccc23)ccc1-c1cccc(C(F)(F)F)c1 | -24.6% | 
Fc1cc(Nc2nc(-c3ccncc3)nc3ccccc23)ccc1-n1cncn1 |  | inactive
N#Cc1cnccc1-c1nc(Nc2ccc(F)c(F)c2)c2ccccc2n1 | 50.8% | 
COc1ccc(Nc2nc(-c3ccncc3)nc3ccccc23)cc1F | 0.644% | 
Fc1ccc(-c2nc(-c3ccncc3)nc3ccccc23)cc1F | -9.33% | 
Fc1cc(Nc2nc(-c3ccncc3)nc3ccccc23)ccc1OC(F)(F)F | 26.8% | 
Fc1ccc(Nc2nc(-c3ccnc(C(F)(F)F)c3)nc3ccccc23)cc1F | 11.1% | 
Fc1cc(Nc2nc(-c3ccncc3)nc3ccccc23)ccc1-c1cccc(OC(F)F)c1 | -3.5% | 
Fc1ccc(-c2ccc(Nc3nc(-c4ccncc4)nc4ccccc34)cc2F)cc1 | -6.05% | 
Fc1cc(Nc2nc(-c3ccncc3)nc3ccccc23)ccc1N1CCNCC1 | -13.6% | 
Fc1cc(Nc2nc(-c3ccncc3)nc3ccccc23)ccc1-c1ccnc(C(F)(F)F)c1 | -8.22% | 
COc1nccc(-c2nc(Nc3ccc(F)c(F)c3)c3ccccc3n2)c1Cl | 29.1% | 
Fc1cc(Nc2nc(-c3ccncc3)nc3ccccc23)ccc1C(F)(F)F | 4.15% | 
COc1cnccc1-c1nc(Nc2ccc(F)c(F)c2)c2ccccc2n1 | -5.9% | 
Oc1ccc(Nc2nc(-c3ccncc3)nc3ccccc23)cc1F | 21.5% | 
Fc1cc(Nc2nc(-c3ccncc3)nc3ccccc23)ccc1OCC(F)(F)F | 20.7% | 
COc1cc(Nc2nc(-c3ccncc3)nc3ccccc23)ccc1Cl | 2.26% | 

Compound | activity change, negative = inhibition | outcome
COc1cc(-c2nc(Nc3ccc(F)c(F)c3)c3ccccc3n2)c(F)cn1 | -19.9% | 
Fc1ccc(-c2ccc(Nc3nc(-c4ccncc4)nc4ccccc34)cc2F)c(F)c1 | -9.69% | 
COC(=O)c1ccc(Nc2nc(-c3ccncc3)nc3ccccc23)cc1OC | 34% | 
COc1nccc(-c2nc(Nc3ccc(F)c(F)c3)c3ccccc3n2)c1OC | 6.79% | 
O=[N+]([O-])c1ccc(-c2nc(Nc3ccc(F)c(F)c3)c3ccccc3n2)cc1 | -1.93% | 
N#Cc1cc(-c2nc(Nc3ccc(F)c(F)c3)c3ccccc3n2)ccn1 | 3.09% | 
Fc1cc(Nc2nc(-c3ccncc3)nc3ccccc23)ccc1-c1cncnc1 | 13.4% | 
COc1cc(-c2nc(Nc3ccc(F)c(F)c3)c3ccccc3n2)ccn1 | 36% | 
Fc1ccccc1-c1ccc(Nc2nc(-c3ccncc3)nc3ccccc23)cc1F | -31.3% | 
CCOC(=O)c1ccc2c(c1)c(C(C)=O)c(C)n2-c1ccc(OC)cc1 | -4.76% | 
Cc1cnccc1-c1nc(Nc2ccc(F)c(F)c2)c2ccccc2n1 | 30.7% | 
Fc1cc(Nc2nc(-c3ccncc3)nc3ccccc23)ccc1-c1ccc2[nH]ncc2c1 | -0.733% | 
Fc1ccc(Nc2cc(-c3ccccc3)nc(-c3ccncc3)n2)cc1F | 35.2% | 
CSc1ccccc1-c1ccc(Nc2nc(-c3ccncc3)nc3ccccc23)cc1F | -8.99% | 
Fc1cccc(-c2ccc(Nc3nc(-c4ccncc4)nc4ccccc34)cc2F)c1 | 24.5% | 
Fc1cc(Nc2nc(-c3ccncc3)nc3ccccc23)ccc1-c1cccc(OC(F)(F)F)c1 | -29.3% | 
O=c1cc(-c2nc(Nc3ccc(F)c(F)c3)c3ccccc3n2)cc[nH]1 | 31.2% | 
Cc1cc(-c2nc(Nc3ccc(F)c(F)c3)c3ccccc3n2)ccn1 | 22.7% | 
Fc1ccc(Nc2nc(-c3ccncc3)nc3ccccc23)cc1F | 57.5% | 
COc1cc(-c2nc(Nc3ccc(F)c(F)c3)c3ccccc3n2)cc(OC)n1 | 18.8% | 
